# Measurements from PubChem BioAssay (Tox21).
# Values joined by “and” are separate entries in the source; they are usually repeats but may differ in a detail not shown here. Equal values may be shown once. Inconclusive results are not listed. A number with no mark means an inactive call. Active and inactive are the calls of the source. The call rests on the fitted dose curve; in most records, active means well fitted cell-killing curve with a large enough effect in the repeat runs; inconclusive means weak or mixed curves, or effect the other way; inactive means flat fitted curve, though single readings scatter.
# Assay: qHTS assay to identify small molecule agonists of the estrogen receptor beta (ER-beta) signaling pathway - cell viability counter screen (AID 1259380); further: nearly all actives have a fitted effect of over 30% in size
# Details: ER-beta-bla HEK293T viability, CellTiter-Glo luminescence, 16 h; series mostly up to 92.4 µM; activity change, negative = cytotoxicity: at the top concentration
# Excerpt: National Center for Advancing Translational Sciences [NCATS]
# NIH Chemical Genomics Center [NCGC]
# U.S. Environmental Protection Agency [EPA]
# National Institutes of Environmental Health Sciences [NIEHS]
# National Toxicology Program [NTP]
# U.S. Food and Drug Administration [FDA]
# Estrogen receptor (ER), a nuclear hormone receptor, plays an important role in development, metabolic homeostasis and reproduction. Two subtypes of ER, ER-alpha and ER-beta, have similar expression patterns with some uniqueness in both types. Endocrine disrupting chemicals (EDCs) and their interactions with steroid hormone receptors like ER causes disruption of normal endocrine function. To identify the compounds that activate ER signaling, an ER beta-UAS-bla GripTite cell line (Life Technologies, Madison, WI, USA) containing a beta-lactamase reporter gene under the control of an UAS response element was used to screen Tox21 10K compound library. The cytotoxicity of the Tox21 compound library against the ER-beta-bla cell line was tested in parallel by measuring the cell viability using CellTiter-Glo assay in the same wells.
# Tox21 Assay Protocol Summary:
# ER-beta-UAS-bla HEK293T cells were dispensed at 2,000 cells/5 uL of assay medium containing 2% charcoal stripped FBS per well into black wall/clear-bottom 1536-well plates using a Multidrop Combi (ThermoFisher Scientific, Waltham, MA) dispenser. After the assay plates were incubated at a 37C and 5% CO2 for 6 hr, 23 nL of compounds dissolved in DMSO, positive controls or DMSO only was transferred to the assay plate by a Pintool station (Kalypsys, San Diego, CA). The plates were incubated at 37C and 5% CO2 for 16 hr. Then 1 uL of LiveBLAzerTM B/G FRET substrate was added using a BioRAPTR FRD (Flying Reagent Dispenser, Aurora Discovery, San Diego, CA) and then the plates were incubated at room temperature for 2 hours, and fluorescence intensity was measured by an Envision plate reader (PerkinElmer, Shelton, CT). For cell viability readout that measures cytotoxicity, 4 uL/well of CellTiter-Glo reagent was added into the assay plates using a FRD. After 30 min incubation at room temperature, the luminescence intensity in the plates was measured using a ViewLux (PerkinElmer) plate reader.
# On the % scale 0 is the no-effect control and ±100 the full control effect; potency means the concentration at half of the fitted maximal effect.
Compound,"activity change, negative = cytotoxicity",Potency
Cc1cc(Cl)ccc1O[C@H](C)C(=O)O,-1.92%,–
OC(Cc1ccccc1Cl)(Cn1cncn1)C1(Cl)CC1 (stereo not given),-8%,–
Clc1ccc(Oc2ccccc2)cc1,0.721%,–
O=c1oc2ccccc2c(O)c1Cc1c(O)c2ccccc2oc1=O,–,5.31 µM (active)
ClC1=C(Cl)C2(Cl)C3C(Cl)C=CC3C1(Cl)C2(Cl)Cl (stereo not given),–,61.4 µM (active)
c1ccc(Nc2ccc3ccccc3c2)cc1,–,68.2 µM (active)
COC(=O)N(C(=O)N1COC2(C(=O)OC)Cc3cc(Cl)ccc3C2=N1)c1ccc(OC(F)(F)F)cc1 (stereo not given),-10.9% [at 42.5 µM],–
C1CCC2CCCCC2C1 (stereo not given),-0.592%,–
O=C1NCN(c2ccccc2)C12CCN(CC1COc3ccccc3O1)CC2 (stereo not given),–,11.9 µM (active)
O=[N+]([O-])c1ccc2ccc3cccc4ccc1c2c34,–,30.6 µM (active)
CCCCCCCCc1ccc(O)cc1,–,15.4 µM (active)
CCS(=O)(=O)c1cccnc1S(=O)(=O)NC(=O)Nc1nc(OC)cc(OC)n1,0.715%,–
O=C(CCl)C(Cl)Cl,–,9.78 µM (active)
O=c1[nH]c2ccccc2n1CCCN1CCC(n2c(=O)[nH]c3cc(Cl)ccc32)CC1,–,9.44 µM (active)
CC(C)N1C(=O)N(c2ccccc2)CSC1=NC(C)(C)C,–,54.5 µM (active)
CC(C)Oc1cccc(NC(=O)c2ccccc2C(F)(F)F)c1,–,17.2 µM (active)
N#CSCSC#N,–,27.9 µM (active) and 27 µM (active)
O=C1C=CC(=O)c2ccccc21,–,21.7 µM (active)
CC(C)CC(C)Nc1ccc(Nc2ccccc2)cc1 (stereo not given),–,67.4 µM (active)
COc1ccc(/C(=C/C(=O)N2CCOCC2)c2ccc(Cl)cc2)cc1OC,–,68.6 µM (active)

Compound,"activity change, negative = cytotoxicity",Potency
COc1cccc2c1C(=O)c1c(O)c3c(c(O)c1C2=O)C[C@@](O)(C(=O)CO)CC3OC1CC(N2CCOC(OC)C2)C(O)C(C)O1 (stereo not given in full),-4.03% [at 42.5 µM],–
ClCc1ccccc1CCl,-4.81%,–
CC(=O)C(Cl)(Cl)Cl,-9.02%,–
CCc1nn(C)c(C(=O)NCc2ccc(C(C)(C)C)cc2)c1Cl,–,54.5 µM (active)
N#Cc1ccc(O)cc1,-2.53%,–
CC(=O)c1cc(C(C)(C)C)cc2c1CCC2(C)C,0.32%,–
CCC(C)c1cc([N+](=O)[O-])cc([N+](=O)[O-])c1OC(=O)C=C(C)C (stereo not given),3.05%,–
CC(=O)c1ccc(-c2ccccc2)cc1,-0.207%,–
CCOC(=O)c1ccccc1S(=O)(=O)NC(=O)Nc1nc(Cl)cc(OC)n1,0.126%,–
Clc1ccc(-c2ccc(Cl)c(Cl)c2Cl)c(Cl)c1Cl,–,58.2 µM (active)
C[C@@H](Oc1ccc(Cl)cc1Cl)C(=O)O,4.67%,–
C[CH2][Hg][N]1C(=O)C2C(C1=O)C1(Cl)C(Cl)=C(Cl)C2(Cl)C1(Cl)Cl (stereo not given),–,9.2 µM (active)
[Cd+2].[Cl-].[Cl-],–,69.1 µM (active) and 68.6 µM (active)
[Cl][Sb]([Cl])[Cl],9.91%,–
FC(Cl)(Cl)Cl,-2.02%,–
CCOCn1c(-c2ccc(Cl)cc2)c(C#N)c(Br)c1C(F)(F)F,–,27.3 µM (active)
O=C(O)C1C2CCC(O2)C1C(=O)O (stereo not given),–,inactive
NC(=O)CCl,-2.78%,–
Clc1ccc(C(c2ccccc2Cl)C(Cl)(Cl)Cl)cc1 (stereo not given),–,48.9 µM (active)
O=[N+]([O-])c1cc(C(F)(F)F)c(Cl)c([N+](=O)[O-])c1Cl,–,27.3 µM (active)
